# An excerpt weighted towards active compounds, which were near 1.7% of everything screened.
# Caspase-1 inhib: caspase-1 (human) inhibition, allosteric or competitive | AID 900 | Potency, µM (top dose mostly 57.5 µM), inactives show at the top dose activity change, negative = inhibition, hits mostly inhibitors | P29466 | Caspase-1 enzyme, Ac-WEHD-AFC fluorogenic rate | 75,000 compounds, 0.03% hits;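 further: plate controls were vehicle for no effect and no substrate for full effect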
# ALOX15 inhib: blocks human 15-lipoxygenase activity; purified 15hLO-1, xylenol orange hydroperoxide absorbance; P16050; 74,000 compounds, 1.4% hits; AID 887; Potency, µM (titrated, usually from 57.1 µM), inactives show top-dose activity change, negative = inhibition, usual class: inhibitors; further: on the % scale 0 is the no-effect control and ±100 the full control effect; nearly all actives have a fitted effect of over 55% in size
#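 Compounds were preincubated 15 min at room temperature with 40 nM purified human enzyme (25 mM Hepes pH 7.5, 0.01% Triton X-100); 50 uM arachidonic acid reacted 6 min. Fe-xylenol orange detection, 30 min, absorbance ratio 573/405 nm.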
# ERK AVP block: inhibitors of vasopressin-stimulated ERK signaling pathway; HEK293-V1b, vasopressin-stimulated pERK AlphaScreen; Potency, µM (titrated, usually from 57.5 µM), for the others: top-dose activity, negative = inhibition, most hits filed as inhibitors; 72,000 compounds, 0.99% hits; AID 995; further: on the % scale 0 is the no-effect control and ±100 the full control effect; nearly all actives have a fitted effect of over 55% in size
#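 qHTS, compounds titrated on V1b-expressing HEK293 cells. Preincubation 30 min at 37C, vasopressin 25 nM for 5 min, lysis 10 min, bead incubation 5 hr at room temperature.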
# Caspase-7 inhib: allosteric or competitive inhibitors of human caspase-7. P55210. recombinant caspase-7, Ac-DEVD-AFC fluorescence rate. Potency, µM (series often up to 57.5 µM), for inactives: at the top dose activity change, negative = inhibition, most hits filed as inhibitors. 75,000 compounds, 0.02% hits; active means well fitted inhibition curve with a large enough effect in the main read-out, with a control signal flat, not every such curve was filed as active; inconclusive means small, poorly fitted or top-dose-only effect, or a change in a side signal; further: % of control where 0% means no effect
# ALOX15B inhib: inhibitors of human 15-lipoxygenase 2 (ALOX15B). Potency, µM (series often up to 57.1 µM), for the others: at the top dose activity change, negative = inhibition, most hits filed as inhibitors. 110,000 compounds, 0.56% hits. AID 881. purified 15hLO-2, xylenol orange hydroperoxide absorbance. O15296; further: on the % scale 0 is the no-effect control and ±100 the full control effect; nearly all actives have a fitted effect of over 60% in size
#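 Purified human 15hLO-2 (50 nM final) preincubated with compounds 15 min at room temperature in 25 mM Hepes pH 7.5, 0.01% Triton X-100, then 45 uM arachidonic acid added for 90 min; hydroperoxide detected via ferrous/xylenol orange, 573/405 nm absorbance ratio.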
# Numbers without * were called inactive; u = inconclusive; x = no result shown; [ ] = another dose, or the depositor's remark. Unless noted, the call rests on the fitted dose curve; in most records, active means well fitted curve in the direction sought with a large enough effect; inconclusive means small, poorly fitted or top-dose-only effect, or another doubt; inactive means no such curve, though single readings can be large; an effect the other way counts as inactive or inconclusive. Potency means the concentration at half of the fitted maximal effect.
SMILES,Caspase-1 inhib,ALOX15 inhib,ERK AVP block,Caspase-7 inhib,ALOX15B inhib
COc1cc(C2C(C#N)=C(N)Oc3c2oc(CO)cc3=O)ccc1OC(C)C (stereo unspecified),-1%,20µM*,-19%,0%,-11%
N#C/C(=C\c1ccc(O)c(O)c1)C(=O)NCCCc1ccccc1,-1%,2.5µM*,u,-6%,u
Cc1[nH]n(-c2ccccc2)c(=O)c1/C=N/O,-2%,-11%,-4%,1%,-2%
Cc1ccccc1-c1cc(-c2ccccc2O)n[nH]1,-3%,16µM*,-19%,-5%,12%
COc1ccc(CNc2ccnc(-c3c(C)noc3C)n2)c(OC)c1,-4%,25µM*,u,-4%,-14%
COc1ccccc1CNc1cc(-c2ccccc2OC)ncn1,0%,-18%,7.9µM*,-1%,36%
CC(C)(C)NC(=S)Nc1ccc(Nc2ccccc2)cc1,x,x,x,x,16µM*
CN1CCN(c2ccnc(-c3ccccc3C(F)(F)F)n2)CC1,1%,-10%,18%,1%,17%
NC(N)=NCCC[C@H](NC(=O)CC1(CC(=O)N2CCN(C3c4ccccc4NC(=O)c4ccccc43)CC2)CCCC1)C(=O)NCCn1c(=O)n(-c2ccccc2)n(-c2ccccc2)c1=O (stereo partly specified),-5%,20µM*,-4%,-1%,52%
N=c1c(S(=O)(=O)c2ccccc2)cc2c(=O)n3ccccc3nc2n1Cc1ccco1,x,-19%,33%,u,u
Nc1ncnc2c1ncn2[C@@H]1O[C@@H](COP(=O)(O)OP(=O)(O)OP(=O)(O)OP(=O)(O)OC[C@@H]2O[C@@H](n3cnc4c(N)ncnc43)[C@@H](O)[C@H]2O)[C@H](O)[C@@H]1O,5%,-19%,-7%,1%,-13%
N#CC(=NCCO)C1=C(O)c2ccccc2C1=O,3%[11.5 µM],2%[11.4 µM],19%[11.5 µM],-2%[11.5 µM],-7%[11.4 µM]
O=C(O)CN(CCN(CC(=O)O)CC(=O)O)CC(=O)O.[Mn],0%[11.5 µM],15%[11.4 µM],-4%[11.5 µM],-1%[11.5 µM],30%[11.4 µM]
Oc1cc(O)cc(/C=C\c2ccc(O)c(O)c2)c1,u,0.79µM*,-3%,-8%,3.2µM*
O=C1Nc2ccccc2C1=Nc1cccc2ncccc12,0%[11.5 µM],-2%[11.4 µM],-13%[11.5 µM],-4%[11.5 µM],-8%[11.4 µM]
COCC(C)NC(=O)NC1(C(F)(F)F)Oc2ccc(Cl)cc2O1 (stereo unspecified),-2%,-21%,14%,-1%,-10%
C=CC(C1=CC(=O)C(OC)=CC1=O)c1ccc(O)cc1 (stereo unspecified),2%,25µM*,25%,-1%,u
c1ccccc1,-3%,-6%,9%,-2%,4%
O=C(/C=C/c1ccc(O)cc1)c1ccc(O)cc1O,-3%[11.5 µM],-10%[11.4 µM],11%[11.5 µM],0%[11.5 µM],-25%
Cc1noc(C)c1-c1cncnc1N(C)Cc1ccco1,-1%,18%,4%,-2%,-4%
O=C1C(SCCO)=C(SCCO)C(=O)c2ccccc21,16µM*,-18%[25.6 µM],16µM*,-11%,u
CC1CCC2C(=O)N3C(CCC(C)[C@H]3c3ccccc3Br)C(=O)N2C1c1ccccc1Br (stereo partly specified),-1%[11.5 µM],-3%[11.4 µM],16%[11.5 µM],1%[11.5 µM],x
N#Cc1cc2c(nc1SCc1nc3ccccc3[nH]1)CCC2,-12%,16µM*,u,-13%,40%
COc1ccc(/C=N/NC(=O)c2cc(-c3ccc(Cl)cc3)n[nH]2)cc1OC,-6%,-4%,x,-7%,x
COc1ccc(CNc2ccnc(-c3ccoc3)n2)c(OC)c1,-8%,-23%,u,-9%,-3%
SMILES,Caspase-1 inhib,ALOX15 inhib,ERK AVP block,Caspase-7 inhib,ALOX15B inhib
CCOC(=O)c1cnc2c(cnn2CC)c1NN=C(C)C,-1%,2%[25.6 µM],u,-4%,5%
COc1ccc(Cl)cc1NC(=O)C1CSC(c2ccncc2)=N1 (stereo unspecified),-6%,u,16µM*,-7%,x
O=C1C2C3c4ccccc4C(c4ccccc43)C2C(=O)N1Cc1ccco1 (stereo unspecified),-2%,6%[11.4 µM],u,0%,-7%
COc1cc(C2C(C#N)=C(N)Oc3cc(N(C)C)ccc32)cc2c1OCO2 (stereo unspecified),-20%,25µM*,u,-23%,12%
CCCSc1nc(C)c(-c2csc(C(C#N)=C3CCCC3)n2)cc1C#N,-5%,u,9%,-8%,10µM*
COc1ccccc1-c1cncnc1Nc1ccccc1,-3%,25µM*,-20%,-4%,0%
CCn1c(N2CCN(S(=O)(=O)c3ccccc3C(F)(F)F)CC2)nc2ccccc21,1%,u,32µM*,-4%,19%
Cn1c(=O)[nH]c(=O)c2[nH]c(N(Cc3ccccc3)Cc3ccccc3)nc21,-4%,-14%,25µM*,0%,-4%
CCOC(=O)c1c(-c2ccc(-c3ccccc3)cc2)csc1NC(=O)C1C2CCC(O2)C1C(=O)O (stereo unspecified),x,x,x,x,20µM*
COc1ccc(-n2c(SC3CCOC3=O)nc3ccccc32)cc1 (stereo unspecified),-4%,-9%,-26%,3%,-6%
Cc1ccc(-n2sc3ccccc3c2=O)cc1S(=O)(=O)N1CCCCC1,-1%,0.5µM*,14%,-14%,0.63µM*
C=CC(C1=CC(=O)C=CC1=O)c1ccccc1 (stereo unspecified),1%,u,1%,-2%,u
CCOC(=O)C1=C(Cc2ccc(Cl)cc2)C(=O)c2ccccc2C1=O,x,x,x,x,10µM*
O=c1c2ccccc2sn1-c1ccccc1,x,x,x,x,1.3µM*
CC1(C)CC(NC(=O)c2ccc3c(c2)OCO3)CC(C)(C)N1,x,x,x,x,5%
O=C(O)CCC(=O)Nc1nc2ccccc2s1,x,x,x,x,-1%
Cc1cc2nnc(SC3CCCCN(C(=O)c4ccc(F)cc4)C3=O)n2c2ccccc12 (stereo unspecified),x,x,x,x,35%
COc1ccc(N2CSC3=C(C#N)C(c4ccc(OC)c(OC)c4)CC(=O)N3C2)c(OC)c1 (stereo unspecified),u,4µM*,u,u,u
Cc1cccc(CNc2ccnc(-c3ccccc3Cl)n2)c1,-3%,-4%,-20%,-9%,20%
CN(Cc1ccccc1)c1nc2c(c(=O)[nH]c(=O)n2C)n1CCCc1ccccc1,-3%,-23%,35%,-1%,-20%
Nc1nc(Nc2ccccc2)nc2ccccc12,0%,u,13µM*,1%,43%
NCC1O[C@@H](O[C@@H]2C(O)[C@H](O[C@H]3OC(CO)C(O)C(N)C3O)[C@@H](N)C[C@H]2N)C(N)C(O)C1O (stereo partly specified),-1%,3%,11%,1%,-8%

# From PubChem
